Screening results deposited in PubChem by several laboratories.
Most compounds without a hit are left out; they make up all but 4.1% or so of the library.
FBA Mtb inh – inhibits M. tuberculosis FBA enzyme | P9WQA3 | purified M. tuberculosis FBA, fluorescence read-out | 2.3% of 360,000 active | inhibition, % at 1 µM;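 also: 0% = vehicle and 100% = reference inhibitor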
Target sequence (P9WQA3 whole entry, looked up): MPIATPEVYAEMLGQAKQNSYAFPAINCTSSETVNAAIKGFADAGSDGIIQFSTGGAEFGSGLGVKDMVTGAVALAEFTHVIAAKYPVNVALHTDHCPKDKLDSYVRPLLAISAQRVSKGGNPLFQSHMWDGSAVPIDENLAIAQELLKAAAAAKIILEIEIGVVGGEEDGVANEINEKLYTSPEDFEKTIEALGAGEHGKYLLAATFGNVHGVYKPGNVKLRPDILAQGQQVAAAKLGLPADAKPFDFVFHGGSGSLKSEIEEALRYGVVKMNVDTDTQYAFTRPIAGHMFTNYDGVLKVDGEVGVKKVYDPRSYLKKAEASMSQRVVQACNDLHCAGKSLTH
Vc quorum ag – quorum light induction in luxS cqsA deficient V. cholerae; V. cholerae BH1578 lux reporter, luminescence, 6 h; activation, % at 18.7 µM; 0.16% of 350,000 active; in the data active = activation mostly above about 9.7%, no sharp cut-off
RecA splice inh – blocks M. tuberculosis RecA intein splicing; cell-free RecA intein splicing, fluorescence; inhibition, % (no concentration beside the values); 0.75% of 290,000 active; in the data active = inhibition above about 30%;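 also: 0% = vehicle wells and 100% = reference inhibitor control wells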
GDH-TPI counter-1 – inhibits GDH-TPI coupling enzymes, artifact for Mtb FBA screen. inhibition, % at 4.8 µM. AID 588335. GDH-TPI coupled enzyme counterscreen, NADH absorbance. 1.2% of 360,000 active; in the data active = inhibition above about 30%;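 also: 0% = DMSO wells and 100% = wells lacking the enzyme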
Mtb UGM inh – Mtb UDP-galactopyranose mutase inhibition | P9WIQ1 | purified UGM, fluorescence polarization probe displacement | inhibition, % at 10 µM | 0.06% of 320,000 active | AID 504406; in the data active = inhibition above about 10%, passing the limit was not always enough
Rv3671c inh – inhibitors of M. tuberculosis serine protease Rv3671c | P9WHR9 | inhibition, % at 5.96 µM | 0.048% of 320,000 active | AID 2606; in the data active = inhibition above about 38%;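 also: extracellular domain of Rv3671c used as enzyme; 0% = enzyme with DMSO and 100% = no enzyme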
Mtb FBA confirm – Mtb FBA inhibition, confirmed. inhibition, % at 1 µM. 78% of 5,600 active. shares compounds with FBA Mtb inh. purified M. tuberculosis FBA, fluorescence read-out;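 also: 0% = vehicle wells and 100% = reference inhibitor wells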
GDH-TPI counter-2 – GDH-TPI inhibition counter-screen for FBA inhibitors; AID 652141; shares compounds with FBA Mtb inh; inhibition, % at 1 µM; 81% of 5,600 active; GDH-TPI coupled enzyme counterscreen, fluorescence; in the data active = inhibition above about 10%
GDH-TPI DR – GDH-TPI dose response counter-screen for Mtb FBA | 79% of 170 active | GDH-TPI coupled enzyme assay, fluorescence, artifact counterscreen | shares compounds with FBA Mtb inh | IC50, µM | AID 652145; call rule not given here
An asterisk follows results filed as active; i = inactive; x = no result given; + = active, no number. Rule as the data show it, unless noted: active = inhibition above about 27%; inactive = the rest.

SMILES	FBA Mtb inh	Vc quorum ag	RecA splice inh	GDH-TPI counter-1	Mtb UGM inh	Rv3671c inh	Mtb FBA confirm	GDH-TPI counter-2	others
O=C(COC(=O)/C=C/c1ccc2c(c1)OCO2)NCc1ccc(F)cc1	4	0	x	16	x	x	x	x
CCC(C)(C)n1nnnc1CN(Cc1ccco1)Cc1cc2cc3c(cc2[nH]c1=O)OCO3	35*	-1	-10	14	-1	-3	90*	97*
OCCNc1c2ccccc2nc2ccccc12	60*	0	-62	-4	1	-1	62*	34*
CCNC(=O)NC(=O)C(C)OC(=O)c1oc2ccc(OC)cc2c1C (stereo unspecified)	44*	6	2	22	-1	2	2	-5
Oc1ccccc1C=Nc1cccc2ccccc12	42*	-1	2	-7	2	-6	15	-3	GDH-TPI DR=9.3*
COC(=O)C1=CN(C(C)c2ccccc2)C=C(C(=O)OC)C1c1cc(OC)c(OC)c(OC)c1 (stereo unspecified)	71*	-7	-94	13	0	5	52*	48*
CC1(C)CC(=O)C=C(c2ccc(F)nc2)C1	3	1	x	11	4	-1	x	x
COc1ccc(-c2cn3cc(C)ccc3n2)cc1Br	30*	-2	-2	11	0	-4	130*	109*
O=C(CCN1C(=O)c2ccccc2C1=O)c1cnc[nH]1	3	x	x	x	x	x	x	x
Nc1ccc2nc(CCCO)[nH]c2c1	5	-1	1	10	2	-9	x	x
N/C(=N/OC(=O)c1cccc([N+](=O)[O-])c1)c1cccc([N+](=O)[O-])c1	0	-1	-7	4	-1	-1	x	x
CCOC(=O)c1cnc(SCC(=O)NNC(=O)c2ccco2)nc1N	-5	0	1	1	1	-4	x	x
COc1cc(OC)c(OC)cc1/C=C1\SC(N2CCCCC2)=NC1=O	-2	0	-2	17	0	2	x	x
Cc1nn(CC(=O)NCCCN2CCCC2)c(=O)c2nn(-c3ccccc3)c(C)c12	-1	i	2	3	1	-6	x	x
COC(=O)C1=CN(Cc2ccc(F)cc2)C=C(C(=O)OC)C1c1cc(OC)c(OC)c(OC)c1	29*	-2	-52	2	1	1	10	9	GDH-TPI DR=2.9*
COc1ccc(/C=C(\C#N)C(=O)OCC(=O)Nc2ccc(-c3nc4ccc(C)cc4s3)cc2)cc1	31*	-1	0	-3	1	-2	119*	90*
COc1ccc(C(=O)O)cc1S(=O)(=O)Nc1ccccc1C(=O)NCc1ccc2c(c1)OCO2	3	i	x	6	4	0	x	x
COc1ccccc1NC(=O)N1CCCC1C(=O)Nc1ccc2c(c1)OCO2 (stereo unspecified)	28*	5	-3	10	-5	-3	99*	86*
Cc1cc(N2CCCCC2)nc2ccc(NC(=O)CCC(=O)NCCC(C)C)cc12	54*	x	-1	2	-1	-1	-5	-4
C[C@H](O)[C@@H]1CN2CCc3c([nH]c4ccc(-c5ccc6c(c5)OCO6)cc34)[C@@H]2C[C@@H]1N(C)C(=O)Nc1cc(Cl)cc(Cl)c1	1	0	x	11	x	x	x	x
COc1cccc(/C=N/NC(=S)Nc2cccc(C(=O)O)c2)c1	3	i	x	15	0	-3	x	x
O=C(O)CCc1nn2c3ccccc3n(Cc3ccccc3)c2nc1=O	36*	i	1	4	-2	5	3	0
Cc1ccc(N2N=C(c3ccc(F)cc3)CC2c2ccco2)cc1 (stereo unspecified)	62*	0	-4	10	-2	-10	112*	96*
O=C(OCC#CCSc1nnc(-c2cccc3ccccc23)o1)c1cccc2[nH]ccc12	36*	0	x	16	-2	-63	64*	51*
